Molecules are shown by their SMILES.

Here are results for 13 compounds from paper PMC5540273 (PLoS ONE, 2017).
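Further: KINOMEscan kinase panel screen.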

The test system of this test is ACVR2A. The following applies: concentration: 1 μM, replicates: in singlicate; n = 1.
As to `Nc1n[nH]c2ncc(-c3ccccc3)cc12` [SB-517081], the “%Inh” value was 0%.
The value for `COc1cc(Nc2nccc(N3CCC(NC(=O)C4COc5ccccc5O4)C3)n2)cc(OC)c1OC` (stereo not shown) [GSK1379761] was 22%; that for `COc1cc2ncn(-c3cc(OCCCc4ccccc4)c(C(N)=O)s3)c2cc1OC` [GSK205189] was 0%.
Regarding `CCC(=O)c1c(-c2ccccc2)c2cc(Cl)ccc2c(=O)n1Cc1cc(C(=O)NC2CC2)n(C)n1`, the “%Inh” value is listed as 0%.
Regarding `C[C@@H]1CC[C@H](C(=O)NC2CCCCC2)CN1c1cc(-c2ccc3c(N)n[nH]c3c2)nc(N)n1` [GSK2291363], the “%Inh” value is 0%.
On to `CCc1ccc(-c2ccc3c(c2)-c2nn(C)cc2S(=O)(=O)N3C)cc1`, for which the “%Inh” value is 21%.
On to `Cc1nnc(-c2ccc(C)c(-c3ccc(C(=O)O)cc3)c2)o1` [GW608005], for which the “%Inh” value was 0%.
As to `COc1cc(OC)cc(-c2cc3cnc(N)nc3nc2NC(=O)NC(C)(C)C)c1`, the “%Inh” value was determined as 0%.
Turning to `COC(=O)c1c(-c2ccccc2)c2cc(Br)ccc2c(=O)n1Cc1ccc(S(C)(=O)=O)cc1`, the “%Inh” value amounted to 0%.
Consider `Cl.NS(=O)(=O)c1cccc(Nc2cc(-c3ccc(F)cc3)n[nH]2)c1` [GW824645], for which the “%Inh” value came to 0%.
Consider `CCC(=O)c1c(-c2ccccc2)c2cc(Cl)ccc2c(=O)n1Cc1cc(S(C)(=O)=O)n(CC(N)=O)n1`, for which the “%Inh” value was determined as 14%.
Consider `COc1cc2nccc(Nc3ccc(OCc4ccc(NC(C)=O)cc4)cc3)c2cc1OC.Cl` [GW440135], for which the “%Inh” value is on record as 0%.
Take `COc1cccc(C2=C(Nc3cccc(C(=O)O)c3)C(=O)NC2=O)c1` [SB-390770]: the “%Inh” value is reported as 17%.
